Measurements as given in PubChem BioAssay (NCATS).
Inconclusive results are not listed. A call without a number means that no potency is given here. Unmarked numbers belong to inactive results. Calls of active or inactive are those of the source. The call rests on the fitted dose curve; in most records, active means well fitted inhibition curve with a large enough effect; inconclusive means small, poorly fitted or top-dose-only effect; inactive means flat fitted curve, though single readings scatter.

Experiments:
[1] = qHTS profiling for inhibitors of Plasmodium falciparum proliferation (AID 504749); further: nearly all actives have a fitted effect of over 60% in size; conditions: P. falciparum in erythrocytes, SYBR Green DNA, 72 h
How it was run: (§1)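 Fluorescence of SYBR Green-bound parasite DNA, read at 485/535 nm, served as the growth measure. Infected erythrocytes were cultured with compound 72 h; artemisinin (0.29 uM) and DMSO wells defined the normalization range.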

AA1029 = assay: as above; conditions: P. falciparum in erythrocytes, SYBR Green DNA, 72 h; series mostly up to 28.7 µM
How it was run: as §1

AS120 = assay: as above; conditions: P. falciparum in erythrocytes, SYBR Green DNA, 72 h; series mostly up to 28.7 µM
How it was run: as §1

ATS189 = assay: as above; conditions: P. falciparum in erythrocytes, SYBR Green DNA, 72 h; series mostly up to 28.7 µM
How it was run: as §1

ATS95 = assay: as above; conditions: P. falciparum in erythrocytes, SYBR Green DNA, 72 h; series mostly up to 28.7 µM
How it was run: as §1

C2A = assay: as above; conditions: P. falciparum in erythrocytes, SYBR Green DNA, 72 h; series mostly up to 28.7 µM
How it was run: as §1

CP185 = assay: as above; conditions: P. falciparum in erythrocytes, SYBR Green DNA, 72 h; series mostly up to 28.7 µM
How it was run: as §1

3D7 = assay: as above; conditions: P. falciparum in erythrocytes, SYBR Green DNA, 72 h; series mostly up to 28.7 µM
How it was run: as §1

7G8 = assay: as above; conditions: P. falciparum in erythrocytes, SYBR Green DNA, 72 h; series mostly up to 28.7 µM
How it was run: as §1

[2] = at 28.7 µM (top of the series), parasite line A
[3] = at 28.7 µM (top of the series), parasite line B
[4] = at 12.8 µM (top of the series), parasite line A
[5] = at 12.8 µM (top of the series), parasite line B
Potency means the concentration at half of the fitted maximal effect.

| SMILES | activity, negative = inhibition [1, 2] [%] | activity, negative = inhibition [1, 3] [%] | Potency (AA1029) | Potency (AS120) | Potency (ATS189) | Potency (ATS95) | Potency (C2A) | Potency (CP185) | Potency (3D7) | activity, negative = inhibition [1, 4] [%] | activity, negative = inhibition [1, 5] [%] | Potency (7G8) | Potency ([1]; parasite line A) | Potency ([1]; parasite line B) |
| --- | --- | --- | --- | --- | --- | --- | --- | --- | --- | --- | --- | --- | --- | --- |
| Clc1ccc(C(c2ccccc2Cl)C(Cl)Cl)cc1 (stereo not given) | -12.9 | -9.4 | inactive | inactive | inactive | inactive | inactive | inactive |  |  |  |  |  |  |
| CC(CCc1ccc(O)cc1)NCCc1ccc(O)c(O)c1 (stereo not given) | 7.14 | -3.6 | inactive | inactive | inactive | inactive | inactive | inactive | inactive |  |  |  |  |  |
| CN1C(C(=O)Nc2ccccn2)=C(O)c2ccccc2S1(=O)=O |  |  | inactive | inactive | inactive | inactive | inactive | inactive | inactive | -3.72 | -0.0614 | inactive |  |  |
| CCOC(=O)c1ncn2c1CN(C)C(=O)c1cc(F)ccc1-2 | 8.32 | 17 | inactive | inactive | inactive | inactive | inactive | inactive | inactive |  |  |  |  |  |
| Clc1ccccc1C(c1ccccc1)(c1ccccc1)n1ccnc1 |  |  | 0.891 µM (active) | 0.178 µM (active) | 0.708 µM (active) | 1 µM (active) | 1.78 µM (active) | 1.78 µM (active) |  |  |  |  | 0.631 µM (active) | 0.708 µM (active) |
| CN1CCC(=C2c3ccccc3CC(=O)c3sccc32)CC1 |  |  |  |  |  | 11.2 µM (active) |  |  |  |  |  | 11.2 µM (active) | 5.01 µM (active) |  |
| CC(C)NCC(O)c1ccc(O)c(O)c1 (stereo not given) | -3.62 | -0.405 | inactive | inactive | inactive | inactive | inactive | inactive | inactive |  |  |  |  |  |
| CC(C)C(=O)Nc1ccc([N+](=O)[O-])c(C(F)(F)F)c1 | 5.81 | 10.3 | inactive | inactive | inactive | inactive | inactive | inactive | inactive |  |  |  |  |  |
| Cc1cnc(C(=O)NCCc2ccc(S(=O)(=O)NC(=O)NC3CCCCC3)cc2)cn1 | 8.33 | 4.07 | inactive | inactive | inactive | inactive | inactive | inactive | inactive |  |  | inactive |  |  |
| CC12CC3CC(C)(C1)CC(N)(C3)C2 | 13.9 | 1.67 | 10 µM (active) | inactive | inactive |  | inactive | inactive | inactive |  |  | 8.91 µM (active) |  |  |
| CCCCc1oc2ccccc2c1C(=O)c1cc(I)c(OCCN(CC)CC)c(I)c1 |  |  | 6.31 µM (active) | 3.55 µM (active) | 5.62 µM (active) | 5.01 µM (active) | 10 µM (active) | 8.91 µM (active) |  |  |  | 3.16 µM (active) | 4.47 µM (active) | 2.82 µM (active) |
| CN(C)CCC=C1c2ccccc2C=Cc2ccccc21 | -3.11 | -19.2 |  |  | inactive |  | inactive | inactive | inactive |  |  | 7.94 µM (active) |  |  |
| O=c1c(O)c(-c2ccc(O)c(O)c2)oc2cc(O)cc(O)c12 |  |  |  | 11.2 µM (active) |  |  |  |  | 12.6 µM (active) |  |  |  |  |  |
| Nc1nc2c(ncn2COC(CO)CO)c(=O)[nH]1 |  |  | inactive | inactive | inactive | inactive | inactive | inactive | inactive | -0.332 | 8.95 | inactive |  |  |
| CC(COc1ccccc1)N(CCCl)Cc1ccccc1 (stereo not given) | 7.32 | 2.35 |  |  |  |  | inactive | inactive | inactive |  |  | 12.6 µM (active) |  |  |
| O=C(c1ccc(OCCN2CCCCC2)cc1)c1c(-c2ccc(O)cc2)sc2cc(O)ccc12 |  |  | 11.2 µM (active) | 2.82 µM (active) |  |  | 10 µM (active) |  | 2 µM (active) |  |  | 2.51 µM (active) | 2.82 µM (active) | 11.2 µM (active) |
| CC(C)NCC(O)COc1ccc(CCOCC2CC2)cc1 (stereo not given) | 13.9 | -3.18 | inactive | inactive |  | inactive | inactive | inactive | inactive |  |  | 11.2 µM (active) |  |  |
| CC1(CN2CCC(n3c(=O)[nH]c4ccccc43)CC2)OCc2ccccc2-n2cccc21 (stereo not given) |  |  |  | 10 µM (active) |  |  |  |  |  |  |  | 3.16 µM (active) |  |  |
| O=c1[nH]cc(F)c(=O)[nH]1 |  | -26.3 |  |  | inactive |  |  |  |  |  |  | 12.6 µM (active) |  |  |
| O=C(Nc1ccc([N+](=O)[O-])cc1Cl)c1cc(Cl)ccc1O |  |  |  | 0.794 µM (active) |  |  | inactive | inactive | 1.78 µM (active) |  |  | 0.891 µM (active) |  |  |
| OCCN1CCN(CCCN2c3ccccc3Sc3ccc(C(F)(F)F)cc32)CC1 |  |  | 12.6 µM (active) | 10 µM (active) | 8.91 µM (active) | 11.2 µM (active) | 12.6 µM (active) | 11.2 µM (active) | 7.08 µM (active) |  |  | 3.16 µM (active) | 7.08 µM (active) | 10 µM (active) |
| NC12CC3CC(CC(C3)C1)C2 | 8.47 | 14.2 | inactive | inactive | inactive | inactive | inactive | inactive | inactive |  |  |  |  |  |
| Cn1cnc2c1c(=O)[nH]c(=O)n2C | 1.87 | -0.248 | inactive | inactive | inactive | inactive | inactive | inactive | inactive |  |  | inactive |  |  |
| CN(Cc1cnc2nc(N)nc(N)c2n1)c1ccc(C(=O)N[C@@H](CCC(=O)O)C(=O)O)cc1 |  |  | inactive | 0.141 µM (active) |  |  | 0.251 µM (active) |  | 0.141 µM (active) |  |  | 0.126 µM (active) | 0.112 µM (active) | 0.141 µM (active) |
| CC(C)(Oc1ccc(C2CC2(Cl)Cl)cc1)C(=O)O (stereo not given) | -6.79 | 2.45 | inactive | inactive | inactive | inactive | inactive | inactive | inactive |  |  |  |  |  |
| CN(C)CCCN1c2ccccc2CCc2ccc(Cl)cc21 | -15.4 | -29.1 |  |  |  |  | inactive | inactive | inactive |  |  | 5.01 µM (active) |  |  |
